Screening data deposited in PubChem by Broad Institute.
Shown is part of a subset that was picked to be rich in hits.
Tgondii IFNg – T. gondii growth inhibition with IFN-gamma, primary screen, cell-based; Toxoplasma gondii growth in IFN-gamma-treated host cells; active compounds read low; AID 1259416, 2018; activity change, negative = inhibition, % (concentration not given with the values); hit rate 3.8% among 69,000; in the data active = activity change below about -70%, passing the limit was not always enough;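 also: host cells are HeLa cells infected with Toxoplasma gondii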
* marks the source's active call; other numbers are inactive results; i = inactive.

SMILES | Tgondii IFNg
COc1ccc2c(OCc3nnc4ccc(-c5ccccc5)nn34)ccnc2c1 | -5
COc1cccc(CNc2nc(-c3nnc(-c4cccc(Cl)c4)o3)nc3ccccc23)c1 | -86*
CC(=O)ON(CC(=O)Nc1ccccc1C(=O)c1ccccc1)C(C)=O | -77*
C/C(=N\NC(=S)N1CCC1)c1ccccn1 | -80*
COCCCNC(=O)Cn1ncc2c(N3CCC(C)CC3)ncnc21 | 61
CC(C)CN1C(=O)CCc2cc(NC(=O)CCc3ccccc3)ccc21 | -98*
CN1CCN(c2ccc(OC(F)(F)F)c(Nc3ncc4c(n3)-c3c(c(C(N)=O)nn3CCO)CC4)c2)CC1 | -81*
CC(CC(=O)Nc1nc(C(C)(C)C)cs1)n1cncn1 (stereo not drawn) | 5
COc1ccc(C2c3[nH]c4ccccc4c3CCN2C(=O)CCC2CCCC2)cc1 (stereo not drawn) | -55
CCc1nc(C)sc1CN1CCC=C(CC(C)NC(C)=O)C1 (stereo not drawn) | 5
Cc1cccc(Nc2ncnc3c2cnn3-c2ccc(Cl)cc2)c1 | 21
COc1ccc(NC(=O)Nc2ccc(-c3nc(-c4cc(C)ccc4C)co3)cc2)c(OC)c1 | -17
NC(=O)c1[nH]c(C2CCCN(C(=O)COc3ccccc3)C2)nc1-c1ccccc1 (stereo not drawn) | -23
O=C(Nc1ccccc1)c1ccccc1O | -18
CC(=O)c1ccc2c(c1)N(CCCN(C)C)c1ccccc1S2 | 11
Cn1cc(CN2CCCC2c2cncc(Nc3ccccn3)n2)c2cc(F)ccc21 (stereo not drawn) | -100*
COc1ccc(O)c(CN2CCC3(CC2)C(=O)N(C2Cc4ccccc4C2)C(=O)N3CC(C)C)c1 | 24
COc1cccc(CN(C(=O)c2ccc(C)cc2)C2(C(=O)NCc3ccccc3)CCN(C(C)=O)CC2)c1OC | -93*
CC(C)CNC(=O)c1cc2c(s1)CCN2c1ncccn1 | -44
CN1CCC2(CC1)CCN(S(=O)(=O)c1c(F)cccc1F)C2 | 4
Cc1sc(C(=O)N2CCCc3ccccc32)cc1S(=O)(=O)N1CCOCC1 | -54
O=C(O)c1ccc(-c2ccc3cc(O)c(C45CC6CC(CC(C6)C4)C5)cc3c2)cc1 | -43
CCn1cc(C(CNC(=O)Nc2cccc(SC)c2)c2cccnc2)c2ccccc21 (stereo not drawn) | -111*
O=C(CSc1n[nH]c(=O)n1-c1ccccc1C(F)(F)F)c1ccc(F)cc1 | -29
Cc1cc(C)cc(NC(=O)CN2C(=O)CCc3cc(Br)ccc32)c1 | -40
SMILES | Tgondii IFNg
O=C(Cn1c(=O)cc(-c2nc(C3CC3)no2)c2ccccc21)NCCC1=CCCCC1 | -84*
CC1(C)CC[C@]2(C(=O)O)CC[C@]3(C)C(=CCC4[C@@]5(C)CC[C@@H](O)C(C)(C)C5CC[C@]43C)C2C1 (stereo partly drawn) | -58
Cc1ccc(-c2coc(-c3ccc(NC(=O)Cc4ccccc4C)cc3)n2)cc1 | -12
Cc1nc(N)sc1-c1ccnc(Nc2ccc(N3CCOCC3)cc2)n1 | -79*
CNC(=O)C(C)N(C)Cc1ccc(C(C)=O)cc1 (stereo not drawn) | -39
COc1cccc(C(=O)N2CCc3nc(N4CCCC4)nc(NC(C)C)c3C2)c1 | -110*
COc1ccc(-c2nc3c(s2)CN(S(=O)(=O)c2cccc(F)c2)CC3)cc1 | -4
NC1(C#Cc2cncc(C(=O)N3CCOCC3)c2)CCCCC1 | -10
Cc1ccc(CN(Cc2ccncc2)C2CC(C)(C)NC(C)(C)C2)o1 | 26
C[C@@H]1CN([C@@H](C)CO)C(=O)Cc2cc(NC(=O)C3CCCCC3)ccc2O[C@H]1CN(C)Cc1ccc(Cl)c(Cl)c1 | -33
Cc1ccc(S(=O)(=O)N2CCC3(CC2)NCCN=C3NCc2ccc(F)cc2)c(C)c1 | 0
COc1cc2c(cc1CN1CCN(c3ncccc3C)CC1)OCO2 | 12
Fc1cccnc1OC1COC2(CCN(Cc3ccsc3)CC2)C1 (stereo not drawn) | -48
COC(=O)c1c(NCc2cc(F)cc(F)c2)c2cccc(Cl)c2[nH]c1=O | -98*
C[C@@H]1CC[C@]2(C(=O)O)CC[C@]3(C)C(=CCC4[C@@]5(C)CC[C@H](O)C(C)(C)C5CC[C@]43C)C2[C@H]1C (stereo partly drawn) | 10
CN1CC[C@@]2(CN(c3ncccn3)C[C@H]2c2ccccc2)C1=O | 14
Cc1cnccc1-c1cn(C)nc1-c1cccc(CNC(=O)Cc2cccnc2)c1 | -19
CC(C)OC(=O)c1cc(NC(=O)[C@@H]2CCCO2)ccc1Cl | -3
Cn1nccc1C(=O)N1CCc2c([nH]c3ccccc23)C1c1ccc(Cl)cc1 (stereo not drawn) | -115*
C[C@@H]1CCCCO[C@@H](CN(C)Cc2ccncc2)[C@@H](C)CN([C@@H](C)CO)C(=O)c2cc(NS(=O)(=O)c3ccc(Cl)cc3)ccc2O1 | 50
COc1cc(OC)c(Nc2nc(-c3nnc(-c4ccc(F)cc4)o3)nc3ccccc23)cc1Cl | 86
CO[C@@H]1CN(C)C(=O)c2ccc(NC(=O)c3ccc4c(c3)OCO4)cc2OC[C@@H](C)N(Cc2ccc3c(c2)OCO3)C[C@H]1C | -80*
Clc1ccccc1Cn1nnc2c(Sc3nc4ccccc4s3)ncnc21 | 73
Cc1ccc(S(=O)(=O)Nc2ccc3[nH]c(=O)[nH]c3c2)cc1C | 19
O=C(c1nc2ccccn2c1CNC(c1ccccc1)c1ccccc1)N1CCCC1 | 10
SMILES | Tgondii IFNg
Cn1c(Cc2ccsc2)nnc1Sc1nc2ccc(Cl)cc2s1 | 16
C=CC(=O)Nc1ccc2c(c1)CCC(=O)N2CCC | -11
CC(=O)c1ccc(N2CCN(Cc3ccc(C)cc3)CC2)nc1 | -3
CCN1C(=O)CCc2cc(NS(=O)(=O)c3c(C)cccc3Cl)ccc21 | -48
Cc1cc(CNC(=O)CN2C(=O)CNC2=O)c2[nH]c(-c3ccccc3)c(C)c2c1 | 75
O=C(CC1Nc2c3ccccc3nc(=S)n2C1=O)NCCN1CCN(c2cccc(Cl)c2)CC1 (stereo not drawn) | 7
CCn1c(SCc2nc(-c3ccc(C)cc3)oc2C)nc(=O)c2c(C(=O)OC)cc(C3CC3)nc21 | -39
CN(Cc1cccc2cnccc12)C(=O)c1ncc[nH]1 | 2
O=C(NCc1ccco1)[C@@H]1CN(Cc2cccc(F)c2F)[C@@H]2CCO[C@H]21 | -3
Cc1ccccc1NC(=O)CN(c1cc(Cl)ccc1C)S(C)(=O)=O | -39
COCCN1CCOCC2(CCCN(C(=O)c3ccc4nc[nH]c4c3)C2)C1 (stereo not drawn) | -3
CCCc1[nH]ncc1C(=O)N1CCCC(c2[nH]ncc2-c2ccc(F)cc2)C1 (stereo not drawn) | -8
Cc1ccc(NC(=O)CN2CCC3(CC2)N=C(c2cccc(F)c2)C(=O)N3)cc1C | 38
CC(NC(=O)CC1C(=O)NCCN1Cc1cccc(F)c1)C1CC2CCC1C2 (stereo not drawn) | 10
CNC(=O)c1cnn(-c2nc(N)c3ncn([C@@H]4O[C@H](CO)C(O)C4O)c3n2)c1 (stereo partly drawn) | 17
CCn1c(C2CCNCC2)nn(Cc2nccc(OC)c2OC)c1=O | -3
Clc1ccc(C2(c3ccc(-c4cn[nH]c4)cc3)CCNCC2)cc1 | -72*
Cc1cnn(Cc2nc(-c3ccc(NC(=O)c4cc(F)cc(F)c4)cc3)oc2C)c1 | 87
Cc1nc(OCC(=O)Nc2ccc(Br)cc2)c2ccccc2n1 | -7
CCn1c(C2CCCN(C(=O)Cc3ccc4c(c3)OCO4)C2)nn(C)c1=O (stereo not drawn) | 7
CC(=O)N1CCC2(CC1)OC(=O)C(C)=C2C(=O)NCCCN1CCCC1=O | -2
Cc1cccn2c(CNC(=O)c3cccc(Cn4cccn4)c3)cnc12 | -11
CCOc1ccc(-c2ccccc2NC(=O)C2CC2)cc1 | 23
Cn1ncc2c1NC(=O)CC2c1cn(-c2ccccc2)nc1-c1ccccc1 (stereo not drawn) | 1
COc1ccc(CCN(C)C2CCCN(c3ncnc4[nH]ccc34)C2)cc1OC (stereo not drawn) | 4
c1ccc(-c2csc3ncnc(NCC4CCCO4)c23)cc1 (stereo not drawn) | -60
Cn1ccnc1CN1CCC2(CC1)CN(Cc1cccnc1)C(=O)CO2 | 19
